The values that follow come from PubChem BioAssay (NCI).

Compounds without any hit were thinned out: in the full panel of roughly 83,000, 20% have a hit.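 Values shown are percent growth following 48 h exposure of cells in 96-well plates to a single concentration of compound; below 10 was considered active.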 Values without a mark were called inactive. The source made the active and inactive calls.

In this test the test system is HL-60(TB) leukemia. Put plainly: NCI-60 one-dose screen, 48 h (100 = growth as untreated, 0 = no growth, -100 = all killed). Conditions: 10 µM unless noted.
Consider `CC1=C(NCCN2CCCC2)C(=O)c2c(OCc3ccc(F)c(Cl)c3)cccc2C1=O`, for which the growth was 98.1%.
On to `CCCCNC(=O)C(=O)NCCCC`, for which the growth was 113%.
With `COc1c(CCC[P+](c2ccccc2)(c2ccccc2)c2ccccc2)cc2c(c1OC)OCO2`, the growth was 10.2%.
Regarding `CN(C)S(=O)(=O)Oc1ccc(-c2sc3cc(OS(=O)(=O)N(C)C)ccc3c2C(=O)c2ccc(OCCN3CCCCC3)cc2)cc1`, the growth was 53.2%.
Regarding `O=C(O)CCCCCCCCCCN1C(=O)/C(=C2/C(=O)N(CC(=O)O)c3ccc(Br)cc32)SC1=S`, the growth was 9.25% (active).
Consider `O=C1/C(=C/c2ccc(C(F)(F)F)cc2)COc2ccc(O)cc21`, for which the growth is -36.1% (active).
In the case of `COc1ccc(-c2nc3ncccn3c2/C=C/C(=O)c2cc(OC)c(OC)c(OC)c2)cc1`, the growth is 1.2% (active).
Consider `CCCCCCCCCCCCCCCCNc1ccccc1`, for which the growth was 8.47% (active).
In the case of `Cc1nc([N+](=O)[O-])c(Sc2nncc(-c3ccccc3)n2)n1C`, the growth is 91.7%.
`O=C(Nc1cccnc1)c1ccc2ccc3ccc(C(=O)Nc4cccnc4)nc3c2n1`: the growth is 37.1%.
Regarding `O=[N+]([O-])c1ccc(N/N=C/C2CCCCCC2)c([N+](=O)[O-])c1`, the growth is 97.1%.
Regarding `CCCCn1c(Cc2ccc(OC)cc2)nc2cc(OC)c(OC)cc2c1=O`, the growth was 79.3%.
With `Fc1cccc(-c2ccc3c(c2)C2(CCNCC2)CN3)c1` the figure was 108%.
With `Cc1ccc(C2CC(c3ccc(Nc4ccnc5cc(Cl)ccc45)cc3)=NN2C=O)cc1` (stereo not given) the figure was 9.36% (active); with `CC(=O)[C@@H]1CC[C@]2(C(=O)O)CC[C@]3(C)[C@H](CC[C@@H]4[C@@]5(C)Cc6c([nH]c7ccccc67)C(C)(C)[C@@H]5CC[C@]43C)[C@@H]12`, 53.4%.
Regarding `O=C(O)c1ccc(-n2c(=O)c3ccccc3c3ccccc3c2=O)cc1`, the growth was 83.7%.
For the compound `C=CC(O)CCC` (stereo not given), the growth is 88.3%.
As for `Cc1nc(Nc2ccc(NC(=S)Nc3ccccc3)cc2)nc2nc(SCc3ccccc3)[nH]c(=O)c12`, the growth was 76%.
With `Cc1cc(=O)[nH]c(/C(=N/Nc2ccccc2)C(=O)c2ccc(Cl)cc2)n1` the figure was 50.7%.
On to `CN1CCN(Cc2ccc(NC(=O)c3cncc(C#Cc4ncc5ccccn45)c3)cc2C(F)(F)F)CC1`, for which the growth was -3.92% (active).
With `C=CC(=O)Nc1cc2c(Nc3ccc(F)c(Cl)c3)ncnc2cc1OCCCN1CCOCC1`, the growth is -26.7% (active).
As to `O=C(NCCc1c[nH]c2ccccc12)C1Cc2ccccc2CN1C(=O)c1ccco1` (stereo not given), the growth was 82.8%.
Turning to `COC(=O)[C@@H](NC(=O)NC(=O)NC(=O)CI)C(C)C`, the growth is 77.9%.
For `O=C(N/N=C/C=C\c1ccccc1)C(=O)N/N=C/C=C/c1ccccc1`, the growth is 110%.
Take `C=C(C)C(=O)Nc1ccc(NC(C)C)cc1`: the growth was 129%.
For the compound `CC[C@]12C=CCN3CC[C@@]4(c5ccc(OC)cc5N(C)[C@H]4[C@@](O)(C(=O)OC)[C@@H]1OC(=O)CCC(=O)O[C@H]1CC[C@H]4[C@@H]5CC[C@H]6CC(=O)CC[C@]6(C)[C@H]5CC[C@]14C)[C@@H]32`, the growth was -38.2% (active).
As for `O=C(Nc1cnc(Nc2ccc(N3CCOCC3)nc2)nc1Oc1ccc(C(F)(F)F)cc1)c1ccncc1`, the growth was 98.6%.
With `O=C1C=CC(=O)N1C1c2ccccc2-c2ccccc21`, the growth is 77.7%.
With `O=c1cc(CNc2cc(F)cc(F)c2)c2ccc(I)cc2[nH]1`, the growth was -32.6% (active).
For `COc1cccc(-c2nn(-c3ccccc3)cc2-c2ccnc(NCCCN)c2)c1` the value was 39.6%; for `COc1cc(-c2nn3c(/C=C4/C(=O)Nc5ccccc54)c(-c4ccc(C)cc4)nc3s2)cc(OC)c1OC`, 34.8%; for `CN1CCN(c2ccc(/C=C/C(=O)c3ccc(O)cc3)cc2)CC1`, 115%.
Consider `C=C1C(=O)O[C@H]2[C@H]1CC/C(CNC(=O)C(C)c1ccc(CC(C)C)cc1)=C\CC[C@@]1(C)O[C@@H]21` (stereo not given in full), for which the growth is -24.4% (active).
Consider `FCOC(C(F)(F)F)C(F)(F)F`, for which the growth is 96.1%.
For `c1ccc(CP(Cc2ccccc2)c2ccccc2)cc1`, the growth is 84.2%.
Take `O=C(O)COc1ccc(F)cc1`: the growth is 94.2%.
Turning to `CCCCCCCCCCCCCCCCCCOc1ccccc1CC(=O)NCC[N+]1(C)CCCCC1`, the growth was 41.8%.
Turning to `CCCn1c(N)c(C(=O)CNc2ccc(I)cc2)c(=O)[nH]c1=O`, the growth was -5.9% (active).
Regarding `O=C1Nc2ccccc2/C1=C/C(=O)c1ccc(N2CCCCC2)cc1`, the growth was -6.32% (active).
For `CC(C)c1cccc(C#N)c1` the value was 112%.
